Measured values from ChEMBL document CHEMBL1157539, “Thousands of chemical starting points for antimalarial lead identification” (Nature, 2010).

Assays:
Type in all cases: functional
[1] = system: Plasmodium falciparum; test: GSK_TCMDC: Inhibition of Plasmodium falciparum 3D7 in whole red blood cells, using parasite LDH activity as an index of growth. Test compounds present at 2uM
[2] = system: Plasmodium falciparum; test: GSK_TCMDC: Inhibition of Plasmodium falciparum Dd2 in whole red blood cells, using parasite LDH activity as an index of growth. Test compounds present at 2uM
[3] = system: HepG2; test: GSK_TCMDC: Percent inhibition of human HepG2 cell line. Test compounds present at 10uM.

| Compound | Inhibition [1] [%] | Inhibition [2] [%] | Inhibition [3] [%] |
| --- | --- | --- | --- |
| CCn1cc(-c2cc(C(=O)Nc3ccc(OC)cc3C)c3ccccc3n2)c(C)n1 | 97 | 100 | 0 |
| Cl.Oc1ccc(-c2cc(COc3ccccc3C(F)(F)F)c(C3=CCNCC3)cc2COc2ccccc2C(F)(F)F)cc1 | 100 | 62 | 18 |
| COc1ccc(C2(CNCC(O)c3cccc([N+](=O)[O-])c3)CCCCC2)cc1OC.Cl (stereo not given) | 95 | 85 | 0 |
| CCCCc1ccc(NC(=O)Nc2cccc(CCNCc3ccccc3)c2)cc1.O=C(O)C(F)(F)F | 94 | 13 | 3 |
| Clc1ncnc2ncn(Cc3cccc(Br)c3)c12 | 91 | 56 | 0 |
| O=C(/C=C/c1ccc(Cl)cc1)NCCCCCN1CCN(C(=O)C=Cc2ccc(Cl)c(Cl)c2)CC1.O=C(O)C(F)(F)F | 92 | 0 | 30 |
| Cc1cc2c(NC(=O)NC3CCN(CCc4cccc(Cl)c4)CC3)cccc2cn1.Cl | 100 | 27 | 12 |
| Cc1cc(Nc2ccc(Oc3ccc(Cl)cc3)cc2)nc(N)n1 | 100 | 71 | 49 |
| c1ccc(-c2cccnn2)cc1 | 98 | 6 | 0 |
| Cc1ccoc1C(=O)Nc1cccc(-c2cccc(-c3nc4cc(C(F)(F)F)ccc4[nH]3)c2)c1 | 98 | 37 | 39 |
| N#Cc1ccc(C=Cc2nccc3c2[nH]c2ccccc23)cc1 | 97 | 28 | 33 |
| CC(=O)Nc1ccc(OCCCCN(Cc2ccccc2C(F)(F)F)c2ccc(C(F)(F)F)c(C#N)c2)c(Cl)c1 | 96 | 96 | 14 |
| Cc1sc(N2CCN(C)CC2)nc1C(=O)Nc1ccc(F)cc1C(F)(F)F.O=C(O)C(F)(F)F | 92 | 63 | 7 |
| O=c1cc(NCCCNCc2ccc3c(c2)OC(F)(F)O3)[nH]c2ccccc12 | 100 | 94 | 0 |
| CCCCn1c(-c2ccco2)nc2c(c(=O)c3ccccc3n2C)c1=O | 87 | 64 | 11 |
| O=C(c1ccc(-c2ccc(-c3nc4cc(F)ccc4[nH]3)cc2)cc1)N1CCCCC1CN1CCC(O)C1 (stereo not given) | 90 | 100 | 24 |
| Cc1cccc2nc(-c3cccc(-c4ccc(NC(=O)Nc5ccc6c(c5)OCO6)cc4)c3)[nH]c12 | 100 | 86 | 80 |
| Nc1nc(N)c2cc(CNc3ccc(Cl)c(Cl)c3)ccc2n1 | 93 | 55 | 62 |
| Cl.O=c1cc(NCCNCc2cccc(-c3ccccc3)c2)[nH]c2ccccc12 | 93 | 68 | 0 |
| O=C(Nc1cccnc1)c1cc(-c2cccnc2)nc2ccc(Br)cc12 | 99 | 60 | 9 |
| Cc1cc(NC(=O)Nc2ccc3ccn(C)c3c2)c2ccccc2n1 | 100 | 69 | 11 |
| O=C(O)C(F)(F)F.O=C(c1ccccc1)N(Cc1ccccc1-c1ccc(CNCCc2ccccc2)cc1)C1CCN(Cc2ccccc2)CC1 | 95 | 69 | 95 |
| O=C(CN1CCCCC1)Nc1ccc(Nc2nccc(NCC(O)c3ccccc3)n2)cc1 (stereo not given) | 100 | 95 | 62 |
| Cc1nc(N)nc(N)c1C#CC1CCCC1 | 96 | 2 | 68 |
| O=C(Nc1cccc(-c2nn3ccccc3c2-c2ccnc(Nc3cccc(F)c3)n2)c1)c1c(F)ccc(F)c1F | 96 | 73 | 33 |
| CCOC(=O)C1=C(C)NC2=C(C(=O)CC(C)(C)C2)C1c1ccc(Br)cc1 (stereo not given) | 90 | 66 | 0 |
| COc1ccccc1/C=C/C(=O)N(C)C1CCN(CCCCCNC(=O)/C=C/c2ccc(Cl)c(Cl)c2)C1 (stereo not given) | 94 | 14 | 10 |
| CCc1ccc(S(=O)(=O)Nc2cccc(CCN3CCC(N4CCCCC4)CC3)c2)cc1 | 100 | 20 | 21 |
| CN(C)c1ccc(CN2CCCCC(NC(=O)c3cc(-c4ccccc4Cl)cs3)C2)cc1.O=C(O)C(F)(F)F (stereo not given) | 91 | 14 | 10 |
| CCCN1CCN(c2cc(S(=O)(=O)Nc3ccc(C(=O)NCc4cccc(C(F)(F)F)c4)cc3)ccc2OC)CC1.O=C(O)C(F)(F)F | 92 | 8 | 27 |
